target: USP14 (UniProt P54578); assay: log2 ratio of Biotin-Ahx-Ub-VS probe labelling (fragment/DMSO); higher = less target engagement (more negative = stronger competition), active = hit call of the paper (q ≤ 0.05, log2 ratio ≤ -1); conditions: compound concentration: 200 uM; treatment time: 3 h
Method: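 Competitive ABPP in HEK293T cell lysate. Lysates were treated with each chloroacetamide fragment at 200 µM for 3 h, then with Biotin-Ahx-Ub-VS (0.5 µM, 1 h), NeutrAvidin-enriched and analysed by diaPASEF LC-MS/MS. Protein LFQ was median-normalised; average log2 ratio is fragment/DMSO from an unpaired t-test (n=3 treated, n=44 DMSO). Hits: q ≤ 0.05, log2 ratio ≤ -1, unique peptides ≥ 2.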

USP14, sequence (P54578 whole entry, the tested form may be a part): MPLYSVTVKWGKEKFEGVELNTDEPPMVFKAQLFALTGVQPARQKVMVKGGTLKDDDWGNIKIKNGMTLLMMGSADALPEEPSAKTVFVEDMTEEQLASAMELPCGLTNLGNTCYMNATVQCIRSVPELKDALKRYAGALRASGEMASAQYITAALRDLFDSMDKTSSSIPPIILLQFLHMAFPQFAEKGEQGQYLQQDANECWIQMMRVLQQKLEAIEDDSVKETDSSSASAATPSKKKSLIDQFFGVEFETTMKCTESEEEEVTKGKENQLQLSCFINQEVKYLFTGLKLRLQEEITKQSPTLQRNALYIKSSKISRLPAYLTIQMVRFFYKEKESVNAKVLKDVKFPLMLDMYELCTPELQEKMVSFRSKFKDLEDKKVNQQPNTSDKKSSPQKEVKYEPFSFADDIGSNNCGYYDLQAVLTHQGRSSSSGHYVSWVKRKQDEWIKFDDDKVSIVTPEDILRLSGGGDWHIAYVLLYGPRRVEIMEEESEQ

| Compound | log2 ratio of Biotin-Ahx-Ub-VS probe labelling |
| --- | --- |
| C#Cc1cccc(NC(=O)CCl)c1 | -0.191 (inactive) |
| CNC(=O)Cn1cc(NC(=O)CCl)cn1 | -0.154 (inactive) |
| O=C(CCl)NC1CCC2(CC1)OCCO2 | -0.308 (inactive) |
| O=C(CCl)N1CCOCC1C1CC1 (stereo not given) | -0.212 (inactive) |
| C[C@H]1CN(C(=O)CCl)CCN1C(=O)c1cnn(C)c1.Cl | -0.0358 (inactive) |
| CC(C)n1nccc1NC(=O)CCl | -0.146 (inactive) |
| O=C(CCl)NC1CCOc2ccccc21 (stereo not given) | -0.937 (inactive) |
| CNC(=O)C1(NC(=O)CCl)CCCCC1 | -0.0905 (inactive) |
| CCN(C(=O)CCl)C1CCCCC1 | -0.0238 (inactive) |
| O=C(CCl)N1CCc2[nH]c3ccccc3c2C1 | -1.05 (active) |
| O=C(CCl)Nc1nc(-c2cccs2)cs1 | 0.15 (inactive) |
| Cc1ccc(CN(CCO)C(=O)CCl)cc1 | -0.249 (inactive) |
| Cc1cc(Cl)ccc1NC(=O)CCl | -0.0914 (inactive) |
| O=C(CCl)N1CCC(c2noc3cc(F)ccc23)CC1 | -0.337 (inactive) |
| O=C(CCl)NCC(=O)N1CCCC1 | -0.0869 (inactive) |
| CN(C(=O)CCl)c1nc2ccccc2s1 | -0.178 (inactive) |
| N#Cc1ccc(Cl)cc1NC(=O)CCl | -0.283 (inactive) |
| O=C(CCl)N1CCc2sccc2C1 | -0.619 (inactive) |
| CN(CCC(O)c1ccc(Br)cc1)C(=O)CCl (stereo not given) | -0.442 (inactive) |
| CS(=O)(=O)c1ccc(CNC(=O)CCl)cc1 | -0.204 (inactive) |

| Compound | log2 ratio of Biotin-Ahx-Ub-VS probe labelling |
| --- | --- |
| COc1ccc(Cl)cc1NC(=O)CCl | -0.655 (inactive) |
| Cl.Cn1cnc2cc(CNC(=O)CCl)ccc21 | -0.222 (inactive) |
| O=C(CCl)N1CCC(O)(Cc2ccc(F)cc2)C1 (stereo not given) | 0.271 (inactive) |
| Cl.Cn1nccc1C(NC(=O)CCl)c1ccccc1 (stereo not given) | -0.0812 (inactive) |
| O=C(CCl)NCc1ccc2c(c1)OCO2 | 0.052 (inactive) |
| CN1c2ccccc2C(NC(=O)CCl)CS1(=O)=O (stereo not given) | -0.335 (inactive) |
| Cn1cc(CN(Cc2ccc(Cl)cc2)C(=O)CCl)cn1 | -1.03 (active) |
| O=C(CCl)N1CCOCCC1c1ccccc1 (stereo not given) | -0.111 (inactive) |
| CC(NC(=O)CCl)c1cnn(C2CC2)c1 (stereo not given) | -0.778 (inactive) |
| O=C(CCl)Nc1cc2c(cc1Cl)OCCCO2 | 0.135 (inactive) |
| NC(=O)C(Cc1ccccc1)NC(=O)CCl (stereo not given) | -0.156 (inactive) |
| Cc1cccc(NC(=O)CCl)c1C | -0.488 (inactive) |
| O=C(CCl)N1CCC(C(=O)N2CCCCCC2)CC1 | -0.204 (inactive) |
| Cc1cccnc1NC(=O)C1CCN(C(=O)CCl)CC1.Cl | -0.377 (inactive) |
| Cc1nc(CN2CCCN(C(=O)CCl)CC2)no1.Cl | 0.0942 (inactive) |
| O=C(CCl)NC1CCN(C(=O)C2CCCCC2)CC1 | -0.0275 (inactive) |
| Cc1cc(C(=O)NC2CCN(C(=O)CCl)CC2)no1 | -0.31 (inactive) |
| CC(c1ccccc1)N(C)C(=O)CCl (stereo not given) | -0.237 (inactive) |
| O=C(CCl)N1CCC2(CCC(O)CC2)CC1 | 0.0657 (inactive) |
| CCc1c[nH]c(CNC(=O)CCl)n1.Cl | -0.5 (inactive) |
